Screening results as filed in PubChem BioAssay.
Cav32 inh = blocks human Cav3.2 T-type calcium channel; O95180; Cav3.2-expressing cells, Fluo-4 calcium fluorescence FDSS; active compounds read low; B-score at 10 µM; actives 4% (n = 100,000);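 active = single-dose well whose peak fluorescence ratio is a statistical outlier from its plate by either plate-standardised score or position-corrected B-score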
PLAP act = activates human placental alkaline phosphatase. P05187. purified PLAP enzyme, luminescent substrate read-out; active compounds read high. actives 1.2% (n = 96,000). AID 696. activation fold at 20 µM; in the data active = activation fold above about 2
Target sequence (P05187 whole entry, looked up): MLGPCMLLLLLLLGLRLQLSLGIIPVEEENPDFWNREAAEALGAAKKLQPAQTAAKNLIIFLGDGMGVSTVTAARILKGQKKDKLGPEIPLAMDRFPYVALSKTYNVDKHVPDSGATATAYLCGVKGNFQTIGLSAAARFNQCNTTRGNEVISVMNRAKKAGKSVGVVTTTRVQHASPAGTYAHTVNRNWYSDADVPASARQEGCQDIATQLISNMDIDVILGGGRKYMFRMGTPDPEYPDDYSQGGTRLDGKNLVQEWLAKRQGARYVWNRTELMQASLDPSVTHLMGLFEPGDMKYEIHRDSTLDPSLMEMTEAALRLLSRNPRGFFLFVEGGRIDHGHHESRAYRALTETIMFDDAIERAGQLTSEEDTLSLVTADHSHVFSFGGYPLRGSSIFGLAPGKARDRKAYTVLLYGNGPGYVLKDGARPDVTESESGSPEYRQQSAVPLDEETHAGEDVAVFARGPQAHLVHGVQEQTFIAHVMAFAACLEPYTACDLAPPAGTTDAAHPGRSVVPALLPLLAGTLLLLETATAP
D1 mod = allosteric modulators of human D1 dopamine receptor; P21728; HEK293 D1, CRE-luciferase, dopamine EC30 potentiation; actives deviate in either direction; B-score at 10 µM; actives 5.9% (n = 58,000);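 active = luminescence count or its row- and column-corrected plate score outside the 99.7% band of the plate's sample wells, on either side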
PostGolgi ctrl = yeast control strain growth, post-Golgi counter-screen; efflux-deficient yeast background strain, growth absorbance A615, 16 h; inhibition, % at 10 µM; AID 738; actives 5% (n = 98,000)
PostGolgi yeast = growth inhibition of a yeast mutant, post-Golgi transport screen; AID 739; post-Golgi transport phenotypic cell assay; inhibition, % at 10 µM; actives 0.9% (n = 98,000);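 also: yeast cells grown in 1536-well plates; yeast grown about 18 h at 30C before absorbance read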
hDAT+cocaine = changed human dopamine transporter uptake under cocaine IC80; actives 1.3% (n = 110,000); LLC-PK1 hDAT cells, [14C]-dopamine uptake with cocaine IC80; actives deviate in either direction; B-score at 10 µM;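 active = Z score or B-score, a plate-position-corrected score, falls beyond the plate's 99.7% confidence bounds, in either direction; inactive = both scores lie inside the 99.7% bounds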
Each line names hits and unclear results; the compound was inactive in the other large screens. Rows were chosen to be rich in hits. Some 12% of all compounds tested hit in one or more screens of this group. Rule as the data show it, unless noted: active = inhibition above about 30%; inactive = the rest.

CC(=O)c1cccc(N(CC(=O)O)S(C)(=O)=O)c1	none
Cc1ccc(S(=O)(=O)Nc2cccc(-c3cn4ccsc4n3)c2)cc1	PostGolgi ctrl 46
Cc1ccc(-n2c(-c3ccncc3)nnc2-c2cccs2)cc1	D1 mod 7 (no result: PLAP act, PostGolgi ctrl, PostGolgi yeast)
Cc1ccc(NC(=O)Cn2c(=O)oc3cc(S(=O)(=O)N4CCC(C)CC4)ccc32)cc1C	Cav32 inh -5.9 (no result: D1 mod)
O=C(NCCc1csc(-c2ccccc2)n1)c1cccs1	D1 mod -5.1
CCCCNc1oc(-c2ccc(OC)cc2)nc1S(=O)(=O)c1ccccc1	none (no result: D1 mod)
Oc1ccc(Cl)cc1-c1cc(-c2ccccc2)n[nH]1	PostGolgi ctrl 64.6
Cc1nn(-c2ccc(Cl)cc2Cl)c(=O)c2ccccc12	none (no result: PLAP act, D1 mod, PostGolgi ctrl, PostGolgi yeast)
O=C(CSc1nc(C2CC2)nc2ccccc12)N1c2ccccc2Sc2ccccc21	none (no result: Cav32 inh, D1 mod, hDAT+cocaine)
CCOc1ccc(C2C=C(c3ccc(C)cc3)Nc3ncnn32)cc1 (stereo not drawn)	PostGolgi ctrl 37.8
CCN(Cc1cc2cccc(C)c2[nH]c1=O)C(=O)c1ccccc1OC	none (no result: D1 mod, PostGolgi ctrl, PostGolgi yeast)
Nc1nc(Nc2ccccc2)nc2ccccc12	D1 mod -5.6
CCOC(=O)CSc1nc2ccccc2c(=O)[nH]1	none (no result: D1 mod)
COc1cc(NS(C)(=O)=O)c(OC)cc1NC(=O)c1cccc(F)c1	none
COCCn1c(C)cc(C2=NNC(=Nc3ccccc3F)SC2)c1C	Cav32 inh -4.44 (no result: D1 mod)
COCc1nnc(NC(=O)c2sc3ccccc3c2Cl)s1	PostGolgi ctrl 30
COc1ccc(-n2ccnc2SCC(=O)Nc2ccc(OC)cc2OC)cc1	none
CCCC(C(=O)NCc1ccco1)N(C(=O)CNS(=O)(=O)c1ccc(Cl)cc1)C1CCCC1 (stereo not drawn)	Cav32 inh -8.38
COC(=O)COC(=O)c1ccc(Oc2nc(OC)nc(N(C)C)n2)cc1	none
O=S(=O)(c1ccc(NC2CCCc3ccccc32)nc1)N1CCOCC1 (stereo not drawn)	none
C/C(=N\NC(=O)c1ccc(Cl)c(Cl)c1)c1cccc(NC(=O)C(C)C)c1	Cav32 inh -7.1 (no result: D1 mod)
CCc1c(C)c(C#N)c2nc3ccccc3n2c1Nc1c(C)n(C)n(-c2ccccc2)c1=O	none
CCOC(=O)c1c(-c2ccccc2)oc2ccc(OC)cc12	PostGolgi ctrl 31 (no result: D1 mod)
CCOC(=O)C1(C(C)(C)CC)CC(CSc2nc3ccccc3[nH]2)OC1=O (stereo not drawn)	Cav32 inh -6.8 (no result: PLAP act, D1 mod, PostGolgi ctrl, PostGolgi yeast)
Cc1ccc(-c2nnc(SCC#CCOC(=O)c3cccs3)o2)cc1	PostGolgi ctrl 36 (no result: D1 mod)
O=C(c1coc2ccccc2c1=O)N1CCN(c2cccc(C(F)(F)F)c2)CC1	none (no result: Cav32 inh, hDAT+cocaine)
O=C(CCC1CCCC1)c1c(O)c2ccccc2oc1=O	Cav32 inh -8, D1 mod -3.1, hDAT+cocaine -3.2
Cc1csc(Sc2nc3c(c(=O)[nH]c(=O)n3C)n2CCCc2ccccc2)n1	PostGolgi ctrl 45
Cc1cc(C)n(CC(=O)c2ccc(Br)cc2)c(=O)c1C#N	none (no result: D1 mod)
CC1CC(C)(C)N(C(=O)CSc2ccc(-c3ccc(F)cc3)nn2)c2ccccc21 (stereo not drawn)	PostGolgi ctrl 36.5 (no result: D1 mod)
CC12CC3(C)CC(C)(C1)CC(NC(=O)N1CCCC1)(C2)C3	PostGolgi ctrl 32 (no result: D1 mod)
CCn1c(=O)c2c3c(sc2n(C)c1=O)CCC3	none
N#CC(C(=O)NCc1ccccc1)c1nc2ccccc2nc1N1CCCC1 (stereo not drawn)	Cav32 inh -5.99
CCN(CC)C(=O)C(C)N(C#N)c1nc(NC(C)C)nc(NC(C)C)n1 (stereo not drawn)	none
CCc1ccc(Nc2nnc(SCc3cc(=O)n4ccsc4n3)s2)cc1	none (no result: Cav32 inh, D1 mod, hDAT+cocaine)
Cc1cc(C)n(CCCNCC(O)c2ccccc2)n1 (stereo not drawn)	none
Cc1ccc(N(C)C(=O)N2CCN(S(=O)(=O)c3ccc4ccccc4c3)CC2)cc1	none (no result: D1 mod)
CCc1cc2cc(C(=O)N3CCN(Cc4ccccc4)CC3)sc2s1	Cav32 inh -4.77, PostGolgi ctrl 34.7, hDAT+cocaine 2.6
COc1ccc2nc(NC(=O)C3CCCN3S(=O)(=O)c3ccc(C)cc3)sc2c1 (stereo not drawn)	Cav32 inh -3.7
CCCN1CCC(N2CCN(c3cccc(C(F)(F)F)c3)CC2)CC1	none
CCC1Oc2ccc(C)cc2N(CC(=O)NCCN2CCCCCC2)C1=O (stereo not drawn)	none
C=CCN1C(=O)C2(/C(=C(\O)c3ccc4c(c3)OCCO4)C(=O)C(=O)N2CCCOC)c2ccccc21 (stereo not drawn)	PostGolgi ctrl 41.5
COc1ccc(/C=N/NC(=O)c2ccoc2C)cc1COc1ccc(Cl)cc1	Cav32 inh -6.46, PostGolgi ctrl 48.5 (no result: D1 mod)
COc1cccc(C(=O)Nc2ncc3c(n2)CC(C)CC3=O)c1 (stereo not drawn)	none
Cc1ccc2cc(CN(CCCN3CCOCC3)C(c3nnnn3Cc3ccco3)C(C)C)c(=O)[nH]c2c1C (stereo not drawn)	hDAT+cocaine 3.67 (no result: PLAP act, D1 mod, PostGolgi ctrl, PostGolgi yeast)
O=c1ccc(Oc2nc(N3CCCCC3)nc(N3CCCCC3)n2)n[nH]1	none
CCOc1cc(C#N)c(NC(=O)c2cccnc2Cl)cc1OCC	none (no result: D1 mod)
Cc1ccc(S(=O)(=O)N2CCN(C3CCN(Cc4ccccc4)CC3)CC2)cc1	PostGolgi yeast 70
CC(C)c1nnc(NC(=O)C2CCN(c3nc4ccccc4s3)CC2)s1	PostGolgi ctrl 34
COc1ccc(CCNC(=O)CSc2nnc(-c3ccccc3)o2)cc1OC	none (no result: PostGolgi ctrl, PostGolgi yeast)
CCCCn1c(SCc2cccnc2)nc2c1c(=O)n(C)c(=O)n2C	none
CCCCN(CC)C(=O)Cc1c(C(=O)O)[nH]c2ccc(Cl)cc12	PostGolgi ctrl 32
CSc1nc(C)c2c(n1)N(c1ccc(C(C)C)cc1)CC2	none (no result: Cav32 inh, D1 mod, hDAT+cocaine)
O=C(Nc1ccc(F)cc1F)c1cc2ncc(Br)cn2n1	none
O=C(/C=C/c1ccc(OCCCF)cc1)NCc1ccc(Cl)cc1	none (no result: Cav32 inh, D1 mod, hDAT+cocaine)
Cn1nnc2cc(C(=O)Nc3cccnc3)ccc21	PostGolgi yeast 39.5
CCOc1ccc(C2NC(=O)C(C#N)=C(S)N2c2ccc(C)cc2)cc1OC (stereo not drawn)	none (no result: D1 mod)
CC(C)(C)c1ccc(C(=O)NNC(=O)Cc2cccc3ccccc23)cc1	Cav32 inh -4.2, PostGolgi ctrl 40 (no result: D1 mod)
CCC(=O)Nc1c(C#N)c2nc3ccccc3nc2n1-c1ccccc1C	none (no result: PLAP act)
CC1CCCCC1NC(=O)c1ccc(N2CCCC2=O)cc1 (stereo not drawn)	Cav32 inh -5.1, PostGolgi ctrl 33
Nn1c(CN2CCCCC2)nc2ccccc2c1=O	PostGolgi ctrl 31
CCCCOc1cccc(NC(=O)CSc2nccn2C)c1	hDAT+cocaine 2.74
CC(=O)c1ccc(NC(=S)N2C(C)CCCC2C)cc1 (stereo not drawn)	none (no result: D1 mod)
